In all, about 24,000 compounds went through this assay and about 50 (0.2%) were called active. Inconclusive results (about 9%) are left out.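 Rule for the calls: active = inhibition above 50%; inconclusive = compound itself fluorescent, judged against control cell fluorescence; inactive = the rest.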 Many of the other results were omitted from the sample, so actives are more common in it than they were.
Target: Integrin alpha-4 (Homo sapiens) (UniProt P13612)
Assay: inhibitors of LDV-FITC binding to Mn2+-activated VLA-4, primary screen, Jurkat cells (AID 529);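 note: 0% = Mn2+ stimulated cells lacking compound and 100% = ligand binding without Mn2+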
Settings: LDV-FITC binding with Mn2+, flow cytometry, active compounds read high, 100% = Mn2+-driven binding gain fully reversed, screened at 10 µM (by protocol)

Chain of Integrin alpha-4 (Homo sapiens) (P13612 whole entry, looked up): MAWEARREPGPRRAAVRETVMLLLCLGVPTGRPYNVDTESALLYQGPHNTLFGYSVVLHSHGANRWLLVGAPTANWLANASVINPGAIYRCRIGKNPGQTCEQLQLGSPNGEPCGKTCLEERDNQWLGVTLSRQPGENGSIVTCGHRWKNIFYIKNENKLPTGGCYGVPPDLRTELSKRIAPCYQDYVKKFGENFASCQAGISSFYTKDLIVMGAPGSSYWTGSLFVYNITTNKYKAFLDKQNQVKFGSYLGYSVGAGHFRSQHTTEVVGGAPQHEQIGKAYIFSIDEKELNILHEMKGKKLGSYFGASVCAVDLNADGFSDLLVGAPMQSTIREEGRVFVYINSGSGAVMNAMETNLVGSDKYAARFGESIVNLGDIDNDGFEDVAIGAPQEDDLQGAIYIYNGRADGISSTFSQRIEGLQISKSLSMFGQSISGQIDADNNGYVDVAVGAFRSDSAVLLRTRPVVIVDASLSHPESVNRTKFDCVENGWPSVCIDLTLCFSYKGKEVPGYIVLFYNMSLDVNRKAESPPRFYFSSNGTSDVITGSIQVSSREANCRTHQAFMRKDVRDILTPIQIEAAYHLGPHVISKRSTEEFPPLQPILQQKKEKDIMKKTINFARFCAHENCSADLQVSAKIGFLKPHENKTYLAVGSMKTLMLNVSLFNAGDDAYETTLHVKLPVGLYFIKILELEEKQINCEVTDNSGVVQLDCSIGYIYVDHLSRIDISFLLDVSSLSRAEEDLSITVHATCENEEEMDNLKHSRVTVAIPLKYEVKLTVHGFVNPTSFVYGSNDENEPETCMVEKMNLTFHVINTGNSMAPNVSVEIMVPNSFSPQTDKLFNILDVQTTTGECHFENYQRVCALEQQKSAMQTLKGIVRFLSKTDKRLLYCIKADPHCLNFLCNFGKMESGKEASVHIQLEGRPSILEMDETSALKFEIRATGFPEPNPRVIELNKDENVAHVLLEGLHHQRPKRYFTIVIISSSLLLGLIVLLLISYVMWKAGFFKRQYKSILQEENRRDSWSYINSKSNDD

inhibition, inactive:
O=C(CSc1nc2ncccc2[nH]1)Nc1ccc2c(c1)OCCO2 -23%
CCN(CC)S(=O)(=O)c1ccc2[nH]cc(C(=O)NCCc3ccccc3)c(=O)c2c1 2%
CCOC(=O)N1CCN(C(=O)CSc2nnc(-c3c[nH]c4ccccc34)n2CCOC)CC1 9%
COc1ccc(Cl)cc1S(=O)(=O)N1CCN(CC(=O)C(C)(C)C)CC1 14%
O=C(CC(NS(=O)(=O)c1ccc(Cl)cc1)c1ccco1)NC1CCCC1 (stereo not drawn) 1%
O=C(Cn1nc(Cc2cccnc2)c2ccccc2c1=O)NCC1CCCO1 (stereo not drawn) -1%
CCOc1cc2[nH]c(=S)n(CCCN3CCCC3=O)c(=O)c2cc1OCC -5%
Clc1ccc(Cn2ncc3c(NCc4cccnc4)ncnc32)cc1 -0.5%
CCOc1ccccc1NC(=O)c1cc(S(=O)(=O)N2CCC3(CC2)OCCO3)ccc1F 8%
COc1ccc(S(=O)(=O)NC(CC(=O)NCc2ccccc2OC)c2ccco2)cc1 (stereo not drawn) 3%
COc1ccc(C2CC(c3ccc(Cl)cc3Cl)Nc3nc(N)nn32)cc1OC (stereo not drawn) -5%
COc1ccc(N2C(=O)c3cccc4cccc(c34)C2=O)nn1 -1.5%
COc1ccc(CCNC(=O)CSc2nnc(CNC(=O)c3cccs3)o2)cc1OC 13%
COc1ccccc1C(=O)N1CCNC(=O)C1CC(=O)Nc1ccc(Cl)cc1 (stereo not drawn) -4.5%
N#Cc1ccc(COC(=O)Cn2nnc(-c3ccccc3)n2)cc1 -9.5%
Cc1cc(C)c2c(n1)nn1c(N3CCOCC3)cc(C)nc21 -14%
CCCCNC(=O)c1c[nH]c2ccc(S(=O)(=O)Nc3ccc(OCC)cc3)cc2c1=O -22.5%
CCOC(=O)N1CCN(C(=O)c2ccc3nc4cc(Cl)ccc4c(=O)n3c2)CC1 6.7%
COc1cc2[nH]c(=O)n(CCC(=O)NC3CCN(Cc4ccccc4)CC3)c(=O)c2cc1OC 11%
Cc1ccc(NC(=O)CSc2nnc(-c3cnccn3)n2Cc2ccco2)cc1C -19.5%
CC1CCCCC1NC(=O)CCS(=O)(=O)c1cccc2nonc12 (stereo not drawn) 12%
COc1ccc(N2C(=O)C3CCCN3C2c2cccs2)cc1 (stereo not drawn) 8%
CCCCc1nccn1CCn1ccnc1CCCC -5%
COc1cc2c(cc1OC)C(c1ccc(C)o1)CC(=O)N2 (stereo not drawn) 3%
CCOC(=O)N1CCC(NC(=O)Cn2cc3c(n2)CCCCC3)CC1 -1%
CCOC(=O)N1CCN(C(=O)c2cnc3n(c2=O)CCS3)CC1 -8%
Cc1oc(C)c(C(=O)NCCCC(=O)O)c1C(=O)NCCCC(=O)O 5%
Cc1c(C(=O)Nc2ccccc2Cl)oc2ccc(S(=O)(=O)N3CCC4(CC3)OCCO4)cc12 -8%
Cc1nc2nc(SCC(=O)NCc3ccco3)nn2c(C)c1Cc1ccccc1 -12.3%
COc1ccc(NC(=O)CN2CCN(S(=O)(=O)c3ccc(F)cc3)CC2)cc1Cl 9%
Cc1ccc2c(c1)N(CCCC(=O)NCc1cccnc1)C(=O)CO2 -5%
O=c1c2[nH]c3ccc(Cl)cc3c2ncn1Cc1ccccn1 -1%
Cc1ccc(-c2nc(CS(=O)CC(=O)NC3CCCC3)c(C)o2)cc1 (stereo not drawn) -15%
O=C(NCc1ccc2c(c1)OCO2)C1CCCN(S(=O)(=O)c2cccs2)C1 (stereo not drawn) 3%
Cn1c(=O)cc(OCCCC(=O)N2CCN(Cc3ccc4c(c3)OCO4)CC2)c2ccccc21 7%
CCOC(=O)C1(C(F)(F)F)N=C(N(C)C)OC(N(C)C)=N1 20%
CN1C(=O)c2ccccc2C(C(=O)NCCCN2CCCC2)C1c1c[nH]c2ccccc12 (stereo not drawn) 17%
CCOC(=O)Cn1c2c(c(-c3ccccc3OC)cc1=O)CCCC2 16%
CCOc1ccc(OCC)c(NC(=O)CN(C)S(=O)(=O)c2cccc3nsnc23)c1 5%
CCOC(=O)c1sc(=S)n(-c2cccc(OC)c2)c1N -4%
Cc1nc(NC(=O)CCC(=O)O)sc1C(=O)N(C)C -12%
Cc1cccc(NC(=O)CSc2nnc(NC(=O)CN3CCOCC3)s2)c1 -21%
COc1ccc(C2CC(c3ccc(C)cc3)Nc3ncnn32)cc1 (stereo not drawn) -3.7%
COc1ccc(OC)c(C2N(c3ccccn3)C(=O)C3CCCN32)c1 (stereo not drawn) -11%
O=C(NC1(C(F)(F)F)N=C2SCCN2C1=O)c1ccco1 (stereo not drawn) -21%
Cc1ccc(C)c(N2CCN(C(=O)CCc3nc4ccccc4[nH]3)CC2)c1 -5%
CCCN1CCN(CCCNC(=O)CN2C(=O)COc3ccccc32)CC1 1%
CCOC(=O)C1CCN(C(=O)C2CCN(S(=O)(=O)c3c(C)noc3C)CC2)CC1 10%
CCOC(=O)c1oc2ccccc2c1NC(=O)c1cccs1 17%
CCOC(=O)N1CCC(NC(=O)c2cnn3ccccc23)CC1 2.5%
COc1ccccc1CNC(=O)CCCn1c(=O)c2ccccc2n(CC(=O)NC2CCCC2)c1=O -2%
Cc1ccc(C)c(NC(=O)CSc2nnc(Cc3cccn3C)n2-c2ccc(F)cc2)c1 10%
CCCCOC(=O)NCN1C(=O)C2C3C=CC(C3)C2C1=O (stereo not drawn) -15%
COc1ccccc1-n1cnc2cc(C(=O)NCC3CCCO3)ccc21 (stereo not drawn) -11%
CC(NC(=O)COc1ccccc1)C(=O)NC1=NCCS1 (stereo not drawn) -18.5%
CCOC(=O)c1nnn(CC(=O)Nc2cccc(F)c2)c1C(=O)OCC 13.7%
CC(C)(C)c1ccc(C(=O)NCCC(=O)NCc2ccco2)cc1 -4%
Cc1nn(C)c(C)c1S(=O)(=O)N1CCc2ccccc21 2%
O=C(CSC1=Nc2ccccc2C2=NC(c3ccccc3)C(=O)N12)NCC1CCCO1 (stereo not drawn) 3%
O=C(CN1CCN(C(=O)c2cccc(F)c2)CC1)Nc1ccccc1F 7%
CCCCOC(=O)Nc1nccs1 15.3%
CCOc1cc(S(=O)(=O)NCc2ccc3c(c2)OCO3)ccc1F -18.5%
COc1ccc(C2C(C(=O)Nc3ccccc3OC)=C(C)Nc3nnnn32)c(OC)c1 (stereo not drawn) 3%
CC1=NCCN1S(=O)(=O)c1ccc(Br)c(C)c1 -21.5%
O=c1ccn(Cc2ccccc2Cl)cc1 -16%
O=S(=O)(Nc1ccccn1)c1ccc(Oc2ccccc2)cc1 -1.3%
O=C1c2ccncc2C(=O)N1C1CCCCC1 3%
O=C(O)c1cccc2c1C(=O)N(C1CCCCC1)C2 -16%
CCOC(=O)C1CCN(C(=O)CSc2cc(=O)n(C)c3ccccc23)CC1 -2%
c1ccc(CCn2nnnc2CN2CCN(C3CCCC3)CC2)cc1 -4.5%
COc1cc(C2C(C(=O)Nc3ccc(F)cc3)=C(C)Nc3nc(CCCO)nn32)cc(OC)c1OC (stereo not drawn) -7%
O=C(Cn1c(=O)n(Cc2ccco2)c(=O)c2ccccc21)NCC1CCCO1 (stereo not drawn) -8.5%
CCOc1ccccc1NC(=O)C1CCC(CNc2c(N3CCOCC3)c(=O)c2=O)CC1 (stereo not drawn) 2%
CCn1c(SCC(=O)Nc2ccccc2F)nc2c(c1=O)SC(C)C2 (stereo not drawn) 3.3%
CCOc1ccc(CNC(=O)C2CC(=O)N(C3CCCC3)C2)cc1OC (stereo not drawn) 28%
CCCOC(=O)c1[nH]c2c(c1C)C(=O)CC(c1cc(OC)c(OC)c(OC)c1)C2 (stereo not drawn) -2%
Cc1onc(-c2ccccc2Cl)c1C(=O)NCCn1ccc2ccccc21 -7%
Cc1ccc(C)c(N(CC(=O)NCc2ccco2)C(=O)CCC(=O)Nc2ccccn2)c1 -3%
CCn1cc(C(=O)NCC2CCCO2)c(=O)c2cc(S(=O)(=O)N3CCCCC3)ccc21 (stereo not drawn) 20%
CCOC(=O)CN1CC23C=CC(O2)C(C(=O)Nc2ccc(F)cc2)C3C1=O (stereo not drawn) -44.5%
NC(=O)C1(N2CCCCC2)CCN(C(=O)c2ccc(C#Cc3ccccc3)o2)CC1 3%
CCOC(=O)c1c(NC(=O)c2cccs2)sc(C)c1C -11.5%
CCOc1ccc(NC(=O)N(CCC(C)C)C(C)c2ccco2)cc1 (stereo not drawn) -12%
CCCCN=C(N)/C(C(=O)OCC)=C(\O)c1ccc(OC)cc1 9%
COc1ccc(NC(=O)C2CCCN(S(=O)(=O)c3cccc4cccnc34)C2)cc1 (stereo not drawn) 0%
COc1ccc(S(=O)(=O)NC2(C(F)(F)F)N=C3SCCN3C2=O)cc1 (stereo not drawn) -5%
Cc1nc(CNS(=O)(=O)c2cccnc2)cs1 -1%
CCC(C)Sc1nnc(-c2c[nH]c3ccccc23)n1CCOC (stereo not drawn) 10%
CCN(CC)C(=O)N1CCN(C(=O)c2ccc(C)cn2)CC1 -8%
CC(C)OCCCNC(=O)CNC(=O)c1cccs1 10%
Cc1ccc(N2C(=O)c3oc4ccccc4c(=O)c3C2c2cccnc2)nc1 (stereo not drawn) -22%
CC1(C)CC(O)C(CCC(O)c2ccccc2)C(C)(C)N1 (stereo not drawn) -6%
CN(C(=O)C1CCOC1)c1nnc(-c2cccnc2)s1 (stereo not drawn) -8%
COc1ccccc1Cn1c(=S)[nH]c2cc(C(=O)N3CCN(C)CC3)ccc2c1=O 15%
CCOC(=O)c1cccc(NC(=O)CCc2c(C)nc3ncnn3c2C)c1 10%
O=C(c1ccc2c(c1)N(Cc1ccc(F)cc1)C(=O)CS2)N1CCOCC1 -5%
Cn1c(=O)[nH]c(=O)c2c1nc(NCCCn1ccnc1)n2Cc1cccc(Br)c1 -22.5%
CC(NC(=O)CN1CCN(Cc2ccc(Cl)cc2)C1=O)c1ccc2c(c1)OCCO2 (stereo not drawn) 4%
